In PubChem BioAssay (NCATS):
Results filed as inconclusive are left out. Active and inactive are the calls of the source. Unless noted, the call rests on the fitted dose curve; in most records, active means well fitted curve in either direction with a large enough effect (not every such curve was filed as active); inconclusive means small, poorly fitted or top-dose-only effect, or another doubt; inactive means flat fitted curve, though single readings scatter.

Experiments:
[1] = AP1 Signaling Pathway (AID 357); conditions: ME-180 AP-1-bla reporter, EGF-induced, beta-lactamase ratio, 5 h; at 7.69 µM (top of the series) unless noted;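 further: ME-180 reporter cells stimulated with EGF at its EC50 level; on the % scale 0 is the no-effect control and ±100 the full control effect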
Outline: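 A ratiometric CCF4 readout (405 nm excitation; 460 and 530 nm emission) quantified AP-1-driven beta-lactamase in ME-180 cells after 5 h with compound and EC50 EGF; AC50 values were derived for activators and inhibitors.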

[2] = Stat Signaling Pathway (AID 446); conditions: ME-180 SIE beta-lactamase reporter, IL-6 stimulated, 5 h; at 7.69 µM (top of the series) unless noted;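 further: ME-180 cervical cancer cells given 40 pM IL-6 alongside compound; SIE-controlled beta-lactamase reporter measured as 460/530 nm FRET emission ratio; on the % scale 0 is the no-effect control and ±100 the full control effect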
Outline: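 Normalization used AC90 stimulation (300 pM IL-6) and AC90 inhibition (125 nM pan-JAK inhibitor at 40 pM IL-6). The underlying signal is SIE-driven beta-lactamase in ME-180 cells after 5 h IL-6 exposure with compound.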

[3] = target: Glucocorticoid receptor (Homo sapiens) (UniProt P04150); assay: GR-EFC Redistribution (AID 451; calls by dose curve; further: potency means the concentration at half of the fitted maximal effect); conditions: CHO-K1 GR-EFC translocation, beta-gal luminescence, 2 h
Outline: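 CHO-K1 cells stably expressing nuclear-localized β-gal enzyme acceptor and GR fused C-terminally to the enzyme donor fragment; ligand-driven nuclear translocation restores β-gal by complementation. Compounds titrated up to 46 uM final, 2 h at 37 °C; luminescence read.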

[4] = target: Mitogen-activated protein kinase 10 (Mus musculus) (UniProt Q61831); assay: JNK3 AlphaScreen Assay (AID 530);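 further: kinase came from lysate of stimulated human HepG2 cells; signal reports phosphorylation of biotinylated GST-cJun 1-79 at Ser73 with 10 µM ATP; on the % scale 0 is the no-effect control and ±100 the full control effect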
Outline: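 Biotinylated GST-cJun(1-79) served as substrate for JNK3 in HepG2 lysates stimulated with IL-1beta and TNF-alpha. ATP was 10 uM final, pH 7.6. Ser73 phosphorylation was quantified by AlphaScreen (680 nm excitation).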

[5] = target: 3',5'-cyclic-AMP phosphodiesterase 4B (Homo sapiens) (UniProt Q07343); assay: qHTS Assay for Inhibitors of PDE-IV (AID 607; active means well fitted activation curve with a large enough effect in the main read-out, with a control signal flat, not every such curve was filed as active; further: % of control where 0% means no effect)
Outline: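 HEK293 ACTOne cells with CNG channel (1000/well), endogenous PDE4; membrane potential dye, compounds up to 22.9 uM final. Fluorescence Ex 535/Em 590; RO 20-1724 (100 uM final) as reference.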

[6] = Primary qHTS for small molecule stabilizers of the endoplasmic reticulum resident proteome: Secreted ER Calcium Modulated Protein (SERCaMP) assay (AID 1508630; active means well fitted curve in the direction sought with a large enough effect; an effect the other way counts as inactive or inconclusive; further: on the % scale 0 is the no-effect control and ±100 the full control effect)
Outline: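 The SH-SY5Y reporter protocol was run at 3 concentrations up to 38.3 uM (primary) or 11 concentrations (follow-up): 16 h compound, 100 nM thapsigargin for 4 h, then extracellular luciferase luminescence.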

[7] = target: Lysosomal acid glucosylceramidase (Homo sapiens) (UniProt P04062); assay: Glucocerebrosidase-p2 (AID 348; in the data active means potency below about 10 µM; further: potency means the concentration at half of the fitted maximal effect); conditions: purified GBA, blue fluorogenic substrate, 40 min
Outline: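 Normal human glucocerebrosidase (0.2 nM) with blue fluorogenic substrate (80 uM final) in citrate/phosphate pH 5.9 with 10mM sodium taurocholate, 0.01% tween-20; 40 min RT, NaOH/glycine stop; fluorescence Ex 365/Em 440; AC50 from a titration from 0.6 nM upwards.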

[8] = target: Glucocorticoid receptor (Homo sapiens) (UniProt P04150); assay: GR-GFP Redistribution (AID 450;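 active means compounds whose dose series gives a full or clear partial fitted curve of increased nuclear translocation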; further: potency means the concentration at half of the fitted maximal effect); conditions: U2OS GR-GFP nuclear translocation, laser cytometry, 2 h
[9] = qHTS Assay for Identification of Small Molecule Agonists for Hypoxia Response Element Signaling Pathway (AID 914; active means well fitted activation curve with a large enough effect in the signal ratio, with a control signal flat, not every such curve was filed as active; the % refers to the signal ratio; further: potency means the concentration at half of the fitted maximal effect); conditions: ME-180 (cervical carcinoma) HRE-bla reporter, beta-lactamase ratio, CoCl2, 17 h; activation: active compounds read high
Outline: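 A beta-lactamase reporter under hypoxia response element control in ME-180 cells served as the system. Compound titrations plus EC50 CoCl2 ran 17 h at 37 degrees Celsius; AC50 values were fitted from %Activity.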

[10] = NFAT Signaling Pathway (AID 444); conditions: Jurkat NFAT-bla M1, carbachol, beta-lactamase ratio, 5 h; at 7.69 µM (top of the series) unless noted
Outline: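 Jurkat cells carrying an NFAT-driven β-lactamase reporter and co-transfected muscarinic M1 receptor were treated with compound plus carbachol (1 uM final, an EC50 level) for 5 h at 37 °C. CCF4 loading followed for 1 h at RT; 460/530 nm ratio gave %activity.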

[11] = target: Cytochrome P450 3A4 (Homo sapiens) (UniProt P08684); assay: qHTS Assay for Inhibitors and Substrates of Cytochrome P450 3A4 (AID 884; active means well fitted curve in the direction sought with a large enough effect; an effect the other way counts as inactive or inconclusive; further: nearly all actives have a fitted effect of over 50% in size; further: potency means the concentration at half of the fitted maximal effect)
Outline: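 Luminescent readout of luciferin produced by CYP3A4 (20 nM) dealkylation of Luciferin-PPXE, 25 uM (its KM). NADPH-driven reaction ran 60 min at RT after 10 min compound preincubation; data scaled to 57 uM ketoconazole as 100% inhibition.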

[12] = target: Cytochrome P450 3A4 (Homo sapiens) (UniProt P08684); assay: qHTS Assay for Activators of Cytochrome P450 3A4 (AID 885; active means well fitted curve in the direction sought with a large enough effect; an effect the other way counts as inactive or inconclusive; further: nearly all actives have a fitted effect of over 65% in size; further: potency means the concentration at half of the fitted maximal effect)
Outline: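 Human CYP3A4 dealkylates Luciferin-PPXE to luciferin, which luciferase detection converts to light. Substrate was at its KM (25uM), buffer 200mM KPO4, reaction 60 min at RT.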

[13] = target: Cytochrome P450 1A2 (Homo sapiens) (UniProt P05177); assay: p450-cyp1a2 (AID 410; calls by dose curve; further: potency means the concentration at half of the fitted maximal effect;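 on activity change, negative = inhibition: -100% = full effect of reference inhibitor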)
Outline: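 Read-out is luminescence from luciferin produced by CYP1A2 demethylation of Luciferin-ME (100uM, at Km). Detection reagent stopped the 60 min NADPH-dependent reaction; signals were normalized to 57 uM furafylline.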

[14] = target: Cytochrome P450 2C9 (Homo sapiens) (UniProt P11712); assay: qHTS Assay for Inhibitors and Substrates of Cytochrome P450 2C9 (AID 883; active means well fitted curve in the direction sought with a large enough effect; an effect the other way counts as inactive or inconclusive; further: potency means the concentration at half of the fitted maximal effect; nearly all actives have a fitted effect of over 60% in size)
Outline: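 Human CYP2C9 (10nM) hydroxylated Luciferin-H (100uM, at its KM) to luciferin in 25mM KPO4. Compound was preincubated 10 min at 37C, then NADPH regeneration started a 60 min reaction at 37C. Luminescence was read after detection reagent, normalized to 57uM sulphaphenazole.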

[15] = target: Cytochrome P450 2D6 (Homo sapiens) (UniProt P10635); assay: qHTS Assay for Inhibitors and Substrates of Cytochrome P450 2D6 (AID 891; active means well fitted curve in the direction sought with a large enough effect; an effect the other way counts as inactive or inconclusive; further: potency means the concentration at half of the fitted maximal effect; nearly all actives have a fitted effect of over 60% in size)
Outline: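 Luminescent read-out of luciferin formed by 5 nM human CYP2D6 demethylating 30 uM Luciferin-ME EGE (Km level) over 60 min at room temperature after NADPH regeneration addition. Data normalized to full inhibition by 1.43 uM quinidine.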

[16] = target: Guanine nucleotide-binding protein G(i) subunit alpha-1 (Homo sapiens) (UniProt P63096); assay: qHTS Assay for Inhibitors of RGS12 GoLoco Motif Activity (Green Fluorophore) (AID 879; active means well fitted curve in the direction sought with a large enough effect; an effect the other way counts as inactive or inconclusive;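 further: 0% = labeled peptide with Gαi1 and full inhibition = labeled peptide alone without protein; negative values mean loss of peptide binding seen as reduced polarization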)
Outline: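 A drop in FITC polarization marked displacement of the FITC-tagged RGS12 GoLoco peptide (10 nM) from Gαi1 (50 nM). Compounds were incubated 10 min at room temperature in Tris pH 7.5 buffer containing 150 mM NaCl, 0.1 mM GDP and 0.05% NP40; unlabeled peptide titration served as control.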

[17] = target: Muscarinic acetylcholine receptor M1 (Rattus norvegicus) (UniProt P08482); assay: qHTS Assay for Antagonists of Acetylcholine Muscarinic M1 Receptor: Measurement of IP-One Response (AID 944; active means well fitted curve in the direction sought with a large enough effect; an effect the other way counts as inactive or inconclusive; further: nearly all actives have a fitted effect of over 75% in size)
Outline: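 Antagonism was measured as loss of carbachol-driven (EC80) IP1 accumulation in CHO cells carrying rat M1, using a homogeneous IP-One TR-FRET kit read at 620 and 665 nm.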

[18] = target: Pyruvate kinase (Leishmania mexicana) (UniProt Q27686); assay: qHTS Validation Assay for Inhibitors of Leishmania Mexicana Pyruvate Kinase (AID 945; active means well fitted curve in the direction sought with a large enough effect; an effect the other way counts as inactive or inconclusive;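 further: 0% = DMSO only neutral control wells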)
Outline: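 Compounds are tested as eight-point concentration series. Reactions contain 0.2 nM LmPYK E451W, 0.5 mM PEP, 0.1 mM ADP, 7 mM MgCl2 and 50 mM KCl at pH 7.2, run 1 h at room temperature, then read by PKLight luminescence.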

[19] = target: Pyruvate kinase PKM (Homo sapiens) (UniProt P14618); assay: qHTS Assay for Activators of Human Muscle Pyruvate Kinase (AID 954; active means well fitted curve in the direction sought with a large enough effect, not every such curve was filed as active;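 further: 0% = uninhibited enzyme and -100% = no enzyme or full thiadiazolimine inhibition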)
Outline: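 Compound pinned into substrate mix (0.5 mM PEP, 0.1 mM ADP), then 0.1 nM PKM2 added; 1 h, RT. Stop/detection luciferase reagent added, luminescence read. Normalized to no-inhibition and no-enzyme or reference-inhibitor controls.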

[20] = target: Alpha-galactosidase A (Homo sapiens) (UniProt P06280); assay: Counterscreen for Glucocerebrosidase Inhibitors: qHTS Assay for Human alpha-Galactosidase at pH 4.5 (AID 992; active means well fitted curve in the direction sought with a large enough effect; an effect the other way counts as inactive or inconclusive; further: 0% is about no effect)
Outline: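 Steps: enzyme (2 nM final), then compound across 0.7 nM to 77 uM, then 80 uM fluorogenic galactopyranoside substrate; incubate 20 min at room temperature; quench at pH 10; measure fluorescence at 365/440 nm.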

[21] = target: alpha-glucosidase (Oryza sativa, rice) (UniProt Q653V4); assay: Counterscreen for Glucocerebrosidase Inhibitors: qHTS Assay for Rice alpha-Glucosidase at pH 5.0 (AID 997; active means well fitted curve in the direction sought with a large enough effect; an effect the other way counts as inactive or inconclusive;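 further: 0% = full activity with enzyme and -100% = basal without enzyme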)
Outline: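 Endpoint fluorogenic assay at pH 5.0: compounds (0.7 nM to 77 uM) titrated against 4 nM rice enzyme and 400 uM 4-MU-alpha-glucoside for 20 min at room temperature; NaOH/glycine stop, read ex 365/em 440 nm, Hill-fitted AC50.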

Chain of Lysosomal acid glucosylceramidase (Homo sapiens) (P04062 whole entry, looked up): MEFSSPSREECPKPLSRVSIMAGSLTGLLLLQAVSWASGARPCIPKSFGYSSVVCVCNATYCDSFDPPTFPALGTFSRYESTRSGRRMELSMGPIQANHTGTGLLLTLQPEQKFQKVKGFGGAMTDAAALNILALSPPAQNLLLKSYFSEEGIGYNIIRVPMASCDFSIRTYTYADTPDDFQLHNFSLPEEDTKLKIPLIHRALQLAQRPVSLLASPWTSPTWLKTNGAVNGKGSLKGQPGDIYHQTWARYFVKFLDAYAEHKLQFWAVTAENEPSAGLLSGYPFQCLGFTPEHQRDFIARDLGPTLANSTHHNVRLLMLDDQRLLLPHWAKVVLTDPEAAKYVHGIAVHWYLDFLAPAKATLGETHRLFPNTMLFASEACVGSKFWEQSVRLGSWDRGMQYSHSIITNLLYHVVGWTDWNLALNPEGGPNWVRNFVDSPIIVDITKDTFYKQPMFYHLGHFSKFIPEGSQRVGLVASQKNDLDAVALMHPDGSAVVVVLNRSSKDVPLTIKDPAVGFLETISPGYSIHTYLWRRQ
Chain of Cytochrome P450 1A2 (Homo sapiens) (P05177 whole entry, looked up): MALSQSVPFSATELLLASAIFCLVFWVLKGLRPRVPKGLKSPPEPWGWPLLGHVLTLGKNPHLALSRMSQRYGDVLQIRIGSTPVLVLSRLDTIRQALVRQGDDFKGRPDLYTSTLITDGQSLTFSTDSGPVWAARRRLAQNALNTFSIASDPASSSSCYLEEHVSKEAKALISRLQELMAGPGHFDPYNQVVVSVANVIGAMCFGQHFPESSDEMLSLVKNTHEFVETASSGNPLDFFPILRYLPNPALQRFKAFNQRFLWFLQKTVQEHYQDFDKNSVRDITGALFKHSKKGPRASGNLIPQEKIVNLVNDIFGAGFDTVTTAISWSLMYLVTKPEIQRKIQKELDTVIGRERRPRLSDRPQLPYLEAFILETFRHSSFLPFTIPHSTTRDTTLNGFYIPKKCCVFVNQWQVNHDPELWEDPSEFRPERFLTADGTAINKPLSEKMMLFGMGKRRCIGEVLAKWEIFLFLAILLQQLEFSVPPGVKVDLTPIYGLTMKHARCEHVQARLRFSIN
Chain of Cytochrome P450 3A4 (Homo sapiens) (P08684 whole entry, looked up): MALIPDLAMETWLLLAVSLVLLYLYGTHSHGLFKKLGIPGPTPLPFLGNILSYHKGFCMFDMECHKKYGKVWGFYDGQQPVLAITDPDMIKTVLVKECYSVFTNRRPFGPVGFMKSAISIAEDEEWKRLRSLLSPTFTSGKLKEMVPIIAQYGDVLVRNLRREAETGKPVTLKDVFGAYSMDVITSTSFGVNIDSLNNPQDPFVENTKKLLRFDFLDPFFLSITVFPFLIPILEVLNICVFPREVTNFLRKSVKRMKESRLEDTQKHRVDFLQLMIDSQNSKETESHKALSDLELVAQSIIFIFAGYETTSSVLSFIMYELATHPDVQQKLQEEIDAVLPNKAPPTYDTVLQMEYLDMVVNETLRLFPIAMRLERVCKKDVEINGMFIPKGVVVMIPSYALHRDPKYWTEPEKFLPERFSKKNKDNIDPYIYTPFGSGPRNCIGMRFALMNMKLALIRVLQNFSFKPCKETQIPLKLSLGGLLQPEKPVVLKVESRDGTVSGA
Chain of 3',5'-cyclic-AMP phosphodiesterase 4B (Homo sapiens) (Q07343 whole entry, looked up): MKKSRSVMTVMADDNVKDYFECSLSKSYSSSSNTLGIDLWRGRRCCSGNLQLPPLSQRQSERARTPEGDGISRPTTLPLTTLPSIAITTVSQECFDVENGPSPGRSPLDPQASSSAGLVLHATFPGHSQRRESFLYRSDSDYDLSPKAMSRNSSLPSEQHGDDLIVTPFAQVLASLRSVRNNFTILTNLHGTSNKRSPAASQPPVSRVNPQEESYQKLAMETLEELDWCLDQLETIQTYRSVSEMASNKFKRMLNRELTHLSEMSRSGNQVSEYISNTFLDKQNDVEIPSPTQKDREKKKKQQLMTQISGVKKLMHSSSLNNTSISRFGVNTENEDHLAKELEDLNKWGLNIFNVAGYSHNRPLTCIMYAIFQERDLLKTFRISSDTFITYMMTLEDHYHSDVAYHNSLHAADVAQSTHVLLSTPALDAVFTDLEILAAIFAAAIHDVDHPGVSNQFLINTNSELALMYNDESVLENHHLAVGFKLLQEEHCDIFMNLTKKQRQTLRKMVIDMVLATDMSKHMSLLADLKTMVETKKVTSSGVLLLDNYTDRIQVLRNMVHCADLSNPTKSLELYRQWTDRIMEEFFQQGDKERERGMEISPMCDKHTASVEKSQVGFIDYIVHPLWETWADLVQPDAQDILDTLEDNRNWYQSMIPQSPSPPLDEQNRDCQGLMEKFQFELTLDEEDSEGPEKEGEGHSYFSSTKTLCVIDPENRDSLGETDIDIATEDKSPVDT
Chain of Glucocorticoid receptor (Homo sapiens) (P04150 whole entry, looked up, the tested form may be a part): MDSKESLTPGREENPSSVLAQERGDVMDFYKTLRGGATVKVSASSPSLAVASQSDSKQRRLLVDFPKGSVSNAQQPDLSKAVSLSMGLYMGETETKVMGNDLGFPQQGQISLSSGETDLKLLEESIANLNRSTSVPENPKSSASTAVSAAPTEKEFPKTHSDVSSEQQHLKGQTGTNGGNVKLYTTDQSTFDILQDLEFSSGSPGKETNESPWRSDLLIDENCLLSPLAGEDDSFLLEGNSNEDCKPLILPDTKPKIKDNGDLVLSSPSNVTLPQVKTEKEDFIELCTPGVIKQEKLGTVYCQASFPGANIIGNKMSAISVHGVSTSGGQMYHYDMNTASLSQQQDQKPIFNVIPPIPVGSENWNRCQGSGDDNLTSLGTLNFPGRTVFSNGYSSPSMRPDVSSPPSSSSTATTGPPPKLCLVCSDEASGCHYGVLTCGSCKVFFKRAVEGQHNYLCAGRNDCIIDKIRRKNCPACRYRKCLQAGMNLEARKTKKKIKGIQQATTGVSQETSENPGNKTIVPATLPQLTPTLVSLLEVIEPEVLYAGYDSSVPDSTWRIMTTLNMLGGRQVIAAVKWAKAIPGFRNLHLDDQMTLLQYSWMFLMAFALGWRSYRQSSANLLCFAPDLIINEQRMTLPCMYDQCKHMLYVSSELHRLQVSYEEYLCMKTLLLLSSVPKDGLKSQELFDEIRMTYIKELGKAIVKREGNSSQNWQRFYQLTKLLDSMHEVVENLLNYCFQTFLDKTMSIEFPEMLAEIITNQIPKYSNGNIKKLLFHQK
Chain of Cytochrome P450 2C9 (Homo sapiens) (P11712 whole entry, looked up): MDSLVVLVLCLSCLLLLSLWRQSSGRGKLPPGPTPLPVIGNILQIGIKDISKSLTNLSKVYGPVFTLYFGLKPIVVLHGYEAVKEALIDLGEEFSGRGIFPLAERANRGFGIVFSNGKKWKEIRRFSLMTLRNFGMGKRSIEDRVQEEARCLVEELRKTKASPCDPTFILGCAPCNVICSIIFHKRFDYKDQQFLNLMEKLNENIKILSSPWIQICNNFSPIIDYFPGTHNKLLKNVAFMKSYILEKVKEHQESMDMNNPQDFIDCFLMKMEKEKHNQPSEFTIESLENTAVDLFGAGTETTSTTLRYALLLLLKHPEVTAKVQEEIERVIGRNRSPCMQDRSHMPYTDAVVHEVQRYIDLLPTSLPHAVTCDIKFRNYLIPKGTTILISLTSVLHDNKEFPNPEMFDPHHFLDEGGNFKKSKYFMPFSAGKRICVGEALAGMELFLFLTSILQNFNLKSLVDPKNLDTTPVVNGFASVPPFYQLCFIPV
Chain of Guanine nucleotide-binding protein G(i) subunit alpha-1 (Homo sapiens) (P63096 whole entry, looked up): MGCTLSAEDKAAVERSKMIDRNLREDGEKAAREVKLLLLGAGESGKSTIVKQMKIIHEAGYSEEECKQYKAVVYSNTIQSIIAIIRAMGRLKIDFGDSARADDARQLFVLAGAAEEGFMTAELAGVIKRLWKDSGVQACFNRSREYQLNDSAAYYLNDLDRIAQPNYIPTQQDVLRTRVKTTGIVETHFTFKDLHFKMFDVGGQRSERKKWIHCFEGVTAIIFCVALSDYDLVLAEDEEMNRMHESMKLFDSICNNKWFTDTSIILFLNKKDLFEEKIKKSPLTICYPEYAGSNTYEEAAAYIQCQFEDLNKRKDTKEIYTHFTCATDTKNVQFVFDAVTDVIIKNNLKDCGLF
Chain of Pyruvate kinase PKM (Homo sapiens) (P14618 whole entry, looked up): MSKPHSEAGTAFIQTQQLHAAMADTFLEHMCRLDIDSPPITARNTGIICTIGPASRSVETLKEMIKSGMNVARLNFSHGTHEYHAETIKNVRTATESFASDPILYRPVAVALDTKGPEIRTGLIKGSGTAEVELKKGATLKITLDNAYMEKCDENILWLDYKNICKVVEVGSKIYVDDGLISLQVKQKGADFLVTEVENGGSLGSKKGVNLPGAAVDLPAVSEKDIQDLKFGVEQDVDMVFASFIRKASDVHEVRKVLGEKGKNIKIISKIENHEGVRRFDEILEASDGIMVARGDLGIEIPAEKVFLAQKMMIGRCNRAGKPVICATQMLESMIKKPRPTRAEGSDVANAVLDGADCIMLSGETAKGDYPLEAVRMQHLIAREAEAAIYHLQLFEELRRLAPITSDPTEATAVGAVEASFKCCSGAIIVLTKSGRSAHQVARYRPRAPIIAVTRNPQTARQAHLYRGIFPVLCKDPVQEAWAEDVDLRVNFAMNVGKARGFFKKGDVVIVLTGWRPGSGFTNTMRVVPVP
Chain of Alpha-galactosidase A (Homo sapiens) (P06280 whole entry, looked up): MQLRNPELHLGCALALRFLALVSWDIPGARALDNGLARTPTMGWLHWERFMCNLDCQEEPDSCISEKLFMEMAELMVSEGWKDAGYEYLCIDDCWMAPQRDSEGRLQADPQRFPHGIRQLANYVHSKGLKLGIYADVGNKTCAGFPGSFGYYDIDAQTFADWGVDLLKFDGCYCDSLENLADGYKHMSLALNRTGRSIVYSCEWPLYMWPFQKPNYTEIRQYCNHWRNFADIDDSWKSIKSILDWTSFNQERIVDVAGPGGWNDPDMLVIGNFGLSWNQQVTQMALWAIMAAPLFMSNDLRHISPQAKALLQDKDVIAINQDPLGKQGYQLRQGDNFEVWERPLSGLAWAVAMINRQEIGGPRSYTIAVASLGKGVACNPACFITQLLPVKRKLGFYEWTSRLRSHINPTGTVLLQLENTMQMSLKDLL

O=C(c1cnccn1)N1CCC2(CCCN(Cc3ccncc3)C2)CC1
inactive: activity change, negative = inhibition [1] -12.8% | activity, negative = inhibition [2] 6.38% | Potency [3] > 46 µM | Potency [4] | Potency [5] | outcome [6]

O=S(=O)(c1ccccc1)N1CCC2(CCCN(Cc3cc(C(F)(F)F)cc(C(F)(F)F)c3)C2)CC1
inactive: Potency [7] > 11.4 µM | activity, negative = inhibition [2] 5.03% | Potency [3] > 46 µM | Potency [4] | Potency [5] | outcome [6]

COCCn1c(=O)c(-c2cccs2)nc2cnc(Oc3cccc(Cl)c3)nc21
active: Potency [9] 3.16 µM
inactive: Potency [7] > 11.4 µM | Potency [8] > 9.22 µM | Potency [3] > 46 µM | Potency [5] | outcome [6]

COc1ccc(-c2nc3cnc(OC)nc3n(Cc3cccc(OC)c3)c2=O)cc1
active: Potency [11] 2.51 µM
inactive: activity change, negative = inhibition [1] -4% | activity change, negative = inhibition [10] -10.2% | activity, negative = inhibition [2] 27.2% | Potency [8] > 9.22 µM | Potency [3] > 46 µM | Potency [4] | Potency [12] | outcome [6]

CN(C)c1ncc2nc(-c3ccc(Cl)cc3)c(=O)n(C3CC3)c2n1
active: Potency [9] 2.51 µM
inactive: Potency [7] > 11.4 µM | Potency [8] > 9.22 µM | Potency [3] > 46 µM | Potency [4] | Potency [5] | outcome [6]

COc1cccc(Cn2c(=O)c(CCc3ccccc3)nc3cnc(OC)nc32)c1
active: Potency [13] 12.6 µM | Potency [14] 6.31 µM | Potency [11] 2.51 µM
inactive: activity change, negative = inhibition [1] -4.92% | activity change, negative = inhibition [10] -14.6% | activity, negative = inhibition [2] 1.12% | Potency [8] > 9.22 µM | Potency [3] > 46 µM | Potency [12] | outcome [6]

COc1ccc(NC(=O)N2CCC3(CC2)CCN(C(=O)c2cccc(F)c2)CC3)cc1
active: Potency [12] 12.6 µM
inactive: activity change, negative = inhibition [1] -4.05% | Potency [13] | activity change, negative = inhibition [10] 8.11% | activity, negative = inhibition [2] 0.897% | Potency [3] > 46 µM | Potency [4] | Potency [5] | Potency [11] | outcome [6]

COc1ccc(C(=O)N2CCC3(CCCN(Cc4ccccc4)C3)CC2)cc1
active: Potency [15] 7.94 µM
inactive: Potency [7] > 11.4 µM | Potency [13] | Potency [3] > 46 µM | Potency [4] | Potency [5] | Potency [12] | outcome [6]

O=c1c(-c2cccc(F)c2)nc2cncnc2n1-c1ccccc1
active: Potency [13] 10 µM
inactive: activity change, negative = inhibition [1] -10.3% | activity change, negative = inhibition [10] -2.26% | activity, negative = inhibition [2] -2.29% | Potency [8] > 9.22 µM | Potency [3] > 46 µM | Potency [4] | Potency [12] | outcome [6]

O=C(Nc1cccc(F)c1)N1CCCC2(CCN(C(=O)c3cccc(F)c3)CC2)C1
inactive: Potency [7] > 11.4 µM | activity, negative = inhibition [2] -9.43% | Potency [3] > 46 µM | Potency [4] | outcome [6]

Oc1cc2c(c(Cl)c1O)CCNC[C@H]2c1ccccc1
inactive: activity change, negative = inhibition [1] -21% [at 38 µM] | Potency [13] | activity change, negative = inhibition [10] -20.4% [at 38 µM] | Potency [8] > 46 µM | Potency [3] > 46 µM | Potency [4] | Potency [5] | Potency [16] | Potency [12] | Potency [17] | outcome [18] | outcome [19] | outcome [20] | outcome [21] | outcome [6]

CS(=O)(=O)N1CCC2(CCCN(c3ncccn3)C2)CC1
active: Potency [13] 15.8 µM
inactive: activity change, negative = inhibition [1] 1.67% | activity, negative = inhibition [2] -8.29% | Potency [3] > 46 µM | Potency [4] | Potency [5] | outcome [6]

O=c1cnc2cnc(Nc3ccccc3)nc2n1C[C@H]1CCCO1
active: Potency [13] 0.794 µM
inactive: Potency [7] > 11.4 µM | Potency [8] > 9.22 µM | Potency [3] > 46 µM | Potency [5] | Potency [12] | outcome [6]

COc1ccc(NC(=O)N2CC3(CCN(C(=O)c4csnn4)CC3)C2)cc1
inactive: activity change, negative = inhibition [1] 20.6% | Potency [13] | activity change, negative = inhibition [10] 16.7% | activity, negative = inhibition [2] -2.12% | Potency [3] > 46 µM | Potency [4] | Potency [5] | outcome [6]

N#CCCn1c(=O)c(-c2ccc(F)cc2)nc2cnc(Oc3cccc(Cl)c3)nc21
inactive: Potency [8] > 9.22 µM | Potency [3] > 46 µM | Potency [4] | Potency [5] | outcome [6]
active: Potency [13] 0.501 µM
